Dicer inh – human Dicer pre-microRNA cleavage inhibition; Q9UPY3; cat-ELCCA pre-miR-21 Dicer processing, chemiluminescence; hits give high values; z-score at 25 µM; 6% of 47,000 active; AID 1347074; in the data active = z-score above about 3, passing the limit was not always enough;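 note: plate controls were vehicle for no effect and no enzyme for full effect; higher signal means more uncleaved substrate so more Dicer inhibition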
* = called active by the depositor. The entries come from a sample that favours hits as a whole.

SMILES	Dicer inh
Cc1[nH]c(=S)[nH]c(=O)c1Oc1cccc(C(F)(F)F)c1	-0.15
COC(=O)Nc1cc(C)nc2ccccc12	-0.2
CCCc1cnc(N2CCN(c3ncnc4scc(-c5ccccc5)c34)CC2)nc1	-1.68
COC(=O)C(C)N(C#N)c1nc(C)cc(C)n1 (configuration not stated)	5.96*
CC(C)Oc1ccc(C2CC(=O)N(c3ccc(C(=O)O)cc3)C2=O)cc1 (configuration not stated)	4.75*
CC12CN3CC(C)(CN(C1)C3c1ccc(F)cc1)C2 (configuration not stated)	0.93
C=CCOC(=O)Oc1ccc2c(=O)c(Oc3ccc(CC)cc3)coc2c1	1.27
S=C(N/N=C\c1cccc2ccccc12)Nc1cccc(Cl)c1Cl	3.77*
O=C(Nc1cccc(-n2cccc2)c1)Nc1csc2ccccc12	1.44
O=C(c1nn2c(c1Cl)NC(c1ccco1)CC2C(F)(F)F)N1CCCC1 (configuration not stated)	2.42
CCOC(=O)c1cc(-c2ccc(Cl)cc2)n(-c2ccccc2)c1C	1.89
COc1ccc(-c2noc(-c3cccc(OC)c3OC)n2)cc1	4.1*
Cc1cc(C)c(S(=O)(=O)N2CC(C)CC(C)C2)c(C)c1 (configuration not stated)	0.57
CCCCC1(CNc2ccc(C)c([N+](=O)[O-])c2)C(=O)N(c2ccccc2)N(c2ccccc2)C1=O	2.22
Cc1cc(C(=O)NC2CCN(Cc3c(F)cccc3Cl)CC2)nn1-c1ccccc1	1.25
CSc1nnc(SCC(=O)c2ccc3c(c2)OCCO3)s1	1.87
Nc1nnc(SCC(=O)Nc2ccc(F)c(F)c2F)s1	-0.64
NC(=O)C1CCN(S(=O)(=O)c2ccccc2)CC1	-0.45
Cc1ccnc(NS(=O)(=O)c2ccccc2)c1	1.53
C=CCNC(=S)Nc1sc2c(c1C(=O)OCC)CCC(C)C2 (configuration not stated)	-8.24
CCCCCOc1ccc(C2C(C(=O)OC)=C(C)N=C3SCCC(=O)N32)cc1 (configuration not stated)	-1.4
Cc1cc(C)nc(NCc2ccco2)n1	-0.31
COC(=O)c1cc(OC)c(OC)cc1NC(=O)/C=C\C(=O)O	0.4
CC1CC(N(C(=O)c2cccs2)c2ccccc2)c2ccccc2N1 (configuration not stated)	7.94
CCCC(=O)Oc1ccc2oc(-c3ccc(OC)cc3)cc(=O)c2c1	1.56
SMILES	Dicer inh
CCSc1nc2c(c(=O)[nH]1)C1(CCCC1)Cc1ccccc1-2	0.22
Cc1ccc(N=C(C#N)C2=C(O)c3ccccc3C2=O)cc1F	-0.88
O=C(O)CC(O)CNC(=O)c1ccccc1 (configuration not stated)	-1.98
c1ccc(-c2ccc(-c3cnc(-c4ccncc4)s3)cc2)cc1	3.1*
Cn1c2c(cc(C#N)c1=O)COC(C)(C)C2	-0.95
CC(C)S(=O)(=O)c1csc(NC(=O)Nc2ccc(C(F)(F)F)cc2)c1	2.18
CCOC(=O)c1c(NS(=O)(=O)c2ccc(C(F)(F)F)cc2)sc(C)c1-c1ccccc1	-1.03
O=C(Nc1ccc(Cl)cc1)N1N=C2c3ccccc3CCC2C1c1cccs1 (configuration not stated)	-0.38
O=C(O)CC(CC(=O)O)c1ccc(Cl)cc1	1.28
Cc1[nH]nc2c1C(c1ccccc1)C(C#N)=C(N)O2 (configuration not stated)	-1.19
Nc1ccc2nc(-c3ccccc3)oc2c1	4*
CCc1ccnc(NC(=O)CCCC(=O)O)c1	0.33
Clc1cc(Cl)c(N/N=C2\CCCc3occc32)c(Cl)c1	1.98
COc1cccc(/C=N/NC(=S)NCCc2ccccc2)c1OC	-1.36
CCn1c2ccccc2c2cc(CN3CCN(S(C)(=O)=O)CC3)ccc21	5.43*
CC(=O)Oc1ccc2nc(-c3ccc(C(C)(C)C)cc3)oc(=O)c2c1	1.97
O=C(NNc1ncccc1-n1cccc1)c1ccco1	-0.23
OC(Cn1cnc(-c2ccccc2)c1-c1ccccc1)Cn1ccc2ccccc21 (configuration not stated)	-1.56
O=C1c2cc([N+](=O)[O-])ccc2-c2ccc([N+](=O)[O-])cc21	7.71*
CCOC(=O)C1=C(N)CC(C(=O)OCC)=C(N)C1	-3
O=C(O)c1ccc(NS(=O)(=O)c2ccc3c4c(cccc24)C(=O)S3)cc1	0.67
CN(C)/C=N/NS(=O)(=O)c1ccccc1	-0.67
C#CCSc1nc(C)cc(C)c1C#N	2.04
Cc1cccc(C2CC(=O)c3cnc4c(-c5ccccc5)c(C)nn4c3C2)c1 (configuration not stated)	1.87
Cc1cccc(Nc2nc(-c3c(C)nc4ccccn34)cs2)c1	4.62*
SMILES	Dicer inh
COc1c(NC(=O)N2CC(C)OC(C)C2)csc1Cl (configuration not stated)	-1.3
O=C(O)c1ccc2c(=O)n3c4ccc(Cl)cc4nc3c3ccc(C(=O)O)c1c23	0.93
O=C(NNc1cc(C(F)(F)F)cc(C(F)(F)F)c1)NC(=O)c1ccccc1Cl	-1.59
O=C1CNC(=S)N1CCc1cnc[nH]1	-1
c1ccc2c(C3Nc4cccc5cccc(c45)N3)cccc2c1	4.37*
CCOC(=O)C1=C(C)OC(N)=C(C#N)C1c1ccc(Cl)cc1 (configuration not stated)	-2.71
Cc1ccc2[nH]c3c(N4CCCCC4)ncnc3c2c1	2.89
COc1ccc(C2CC(=O)C3=C(C2)Nc2ccccc2NC3c2ccc(OC(C)=O)cc2)cc1OC (configuration not stated)	-0.1
S=c1[nH]nc2nnc3cc(Cl)ccc3n12	-1.03
Cc1ccc(Cc2nc(-c3ccccc3)cs2)cc1	-2.45
O=C1c2cccc3cccc(c23)C(=O)C1c1ccccc1	-1.14
COc1ccc(NC(=O)Nc2nnc(C3CC3)s2)cc1OC1CCCC1	6.45*
CN(C(=O)COc1cc(C(F)(F)F)n(C)n1)c1ccccc1	-0.76
Cc1ccc(C(=O)CSc2nc(C)cc(=O)[nH]2)cc1	4.61*
CN(CCOC(=O)c1c(F)cccc1Cl)c1ccc(C#N)cn1	1.8
O=C(CCSc1nnc2scc(-c3ccccc3)n12)Nc1nsc(-c2ccccc2)n1	1.05
O=C1c2ccccc2-c2ccc(C(=O)N3CCOCC3)cc21	4.1*
CN1C(=O)c2ccccc2S12OC(=O)c1cccc3cccc2c13 (configuration not stated)	-1.69
O=c1[nH]nc(-c2cccs2)cc1Cc1ccc(OCc2ccccc2)c(Cl)c1	-0.2
S=c1[nH]nc(NC2CCCCC2)s1	0.77
COc1ccc(NS(=O)(=O)c2ccccc2I)cc1	0.19
FC(F)(F)c1cc(/C=N/Nc2ccc(-c3csnn3)cc2)cc(C(F)(F)F)c1	-2.4
CCOC(=O)N1CCc2c(sc3c2C(=O)NC(c2cc4c(cc2Br)OCO4)N3)C1 (configuration not stated)	-1.75
CCOC(=O)Cc1nnc(NC(=O)Nc2ccccc2)s1	1.73
CSc1sc(C(=O)Nc2cccc(C(F)(F)F)c2)c2c1S(=O)(=O)N(C)c1ccccc1-2	0.14
ONC(=Nc1cccc(C(F)(F)F)c1)c1ccccc1	-0.29
CC(=O)/C(C#N)=C(\N)SCc1csc(-c2ccc(Cl)cc2)n1	-2.29
O=C(NCCN1CCNC1=O)c1cnn(-c2ccc(Cl)cc2)c1C(F)(F)F	0.49
CCOC(=O)c1c(NS(=O)(=O)c2ccc(C)cc2)sc2c1CCCC2	-1.68
Cc1ccc(C)c(Nc2nc(-c3cccnc3)cs2)c1	3.3*

High-throughput results from PubChem.
